In PubChem BioAssay (NCI):
Values joined by “and” are separate entries in the source; they are usually repeats but may differ in a detail not shown here. Equal entries are not always repeated. This is part of a sample that, as a whole, favours compounds with a hit. Of some 79,000 tested, about 15% had one in any assay. Active and inactive are the calls of the source. Rule as the data show it: active = growth inhibition above about 70%; inactive = the rest.

experiment: NCI Yeast Anticancer Drug Screen. Data for the rad50 strain (AID 155);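 also: 0% = growth of vehicle-only cultures of the same strain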; details: S. cerevisiae rad50 strain growth inhibition; at 50.0 µM; stronger effect = higher value
How it was run: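 Compounds were tested on a yeast strain with an engineered DNA damage repair alteration; the reported value is growth inhibition normalised to vehicle treatment.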

| SMILES | growth inhibition |
| --- | --- |
| NC(=O)c1ccc(NN=O)nc1 | -10.4% (inactive) |
| CCOC(=O)C(=O)CC(=O)[C@H]1CC[C@H]2[C@@H]3CC[C@@H]4C[C@H](O)CC[C@]4(C)[C@H]3C(=O)C[C@]12C | 30.6% (inactive) |
| CCCN1CCC2(CC1)COCc1ccccc12 | 30.8% (inactive) |
| NCC(O)c1ccc2c(c1)OCO2 (stereo not given) | -48.8% (inactive) |
| O=C(CF)NCCCl | -3.45% (inactive) |
| Cc1ccc([As]=[As]c2ccc(C)cc2N)c(N)c1 (stereo not given) | -12.3% (inactive) |
| CN(C)NP(c1ccccc1)c1ccccc1 | -2.55% (inactive) |
| Oc1ccc(C(O)C2CCCCN2)cc1O (stereo not given) | -10.5% (inactive) |
| CC(=O)OCC1OC(OC(C)=O)C(N(CCCl)CCCl)C(OC(C)=O)C1OC(C)=O (stereo not given) | 2.2% (inactive) |
| [N-]=[N+]=Nc1cc(=O)oc2ccccc12 | 25.6% (inactive) |
| COc1ccc2c(c1O)C13CCN(C)C(C2)C1CCC(O)C3 (stereo not given) | -16.4% (inactive) |
| O=[N+]([O-])O.[Tl] | -5.5% (inactive) |
| CCCCC(CC)C(O)P(=O)(OCC)OCC (stereo not given) | -0.55% (inactive) |
| COc1cccc(/C=N/[N-]C(=O)c2ccncc2)c1[O-].[Ni+2].[OH3+] | -14.6% (inactive) |
| NC(N)=NOCC[C@@H](N)C(=O)O | -0.5% (inactive) |
| O=Cc1ccccc1O | 28.8% (inactive) |
| O=C(OCCOCCOC(=O)C(Cl)(Cl)Cl)C(Cl)(Cl)Cl | -47% (inactive) |
| CCC1(c2c(F)c(F)c(N)c(F)c2F)CCC(=O)NC1=O (stereo not given) | -11.9% (inactive) |
| COc1cc2ccnc(C3(OC(=O)c4ccccc4)CCN(CCc4ccccc4)CC3)c2cc1OC | -1.3% (inactive) |
| CN1C(=O)C2(Cc3cn(C45CC67SSC(CO)(C(=O)N6C4Nc4ccccc45)N(C)C7=O)c4ccccc34)SSC1(CO)C(=O)N2C (stereo not given) | 90.2% (active) |

| SMILES | growth inhibition |
| --- | --- |
| CC1C/C(=C\N=[N+]=[N-])C(=O)O1 (stereo not given) | -11.4% (inactive) |
| S=c1sc(-c2ccc(Cl)cc2)c[se]1 | 4.45% (inactive) |
| CN(C)C(=O)Sc1c(Cl)cc(S(=O)(=O)F)cc1[N+](=O)[O-] | 22.9% (inactive) |
| NC1=NC(=O)C(c2ccccc2)(c2ccccc2)O1 | -1% (inactive) |
| O=Cc1ccccc1O.[Pr] | 29.1% (inactive) |
| O=P(Nc1ccc(Cl)cc1)(Oc1ccccc1)N(CCCl)CCCl (stereo not given) | 3.75% (inactive) |
| CC12CCC(OC3OC(CO)C(OC4OC(CO)C(O)C(O)C4O)C(O)C3O)CC1CCC1C2CCC2(C)C(C3=CC(=O)OC3)CCC12O (stereo not given) | 15.8% (inactive) |
| CC1=C[C@H]2[C@@]3(O)[C@H](C)C[C@]4(OC(=O)C(C)C)[C@H]([C@@H]3C=C(CO)C[C@]2(O)C1=O)C4(C)C | 20.1% (inactive) |
| Oc1cccc2cccnc12.[Cr] | 6% (inactive) |
| CC12CCC3C(CC=C4CC(=O)CCC43CCO)C1CCC2Oc1ccccc1 (stereo not given) | 5.3% (inactive) |
| CC(=O)[CH-]C(C)=O.CC(=O)[CH-]C(C)=O.CC(=O)[CH-]C(C)=O.[Ga+3] | 28.6% (inactive) |
| Cc1ccc(CI)cc1 | -2.15% (inactive) |
| COc1ccc2c3c1O[C@]1(C)C34CCN(C)C(C2)C42C=C[C@@]1(OC)c1c(O)ccc(O)c12 | 6.55% (inactive) |
| CO/N=C1\CC(C)N2C(=O)C(C(C)C)NC(=O)C(NC(=O)c3c4nc5c(C(=O)NC6C(=O)NC(C(C)C)C(=O)N7C(C)CC(O)C7C(=O)N(C)CC(=O)N(C)C(C(C)C)C(=O)OC6C)ccc(C)c5oc-4c(C)c(=O)c3N)C(CO)OC(=O)C(C)N(C)C(=O)CN(C)C(=O)C12 (stereo not given) | 23.1% (inactive) |
| Cc1c(Cl)cccc1NC(=O)C(=O)C1C(=O)NC(=O)NC1=O | -10.8% (inactive) |
| COc1ccc2c3c1OC1C(Oc4nnnn4-c4ccccc4)C=CC4C(C2)N(C)CCC341 (stereo not given) | 39.2% (inactive) |
| CC(C)N(N=O)C(C)C | 13.7% (inactive) |
| C[C@]12Cc3cnc(-c4ccccc4)nc3C[C@@H]1CC[C@@H]1[C@@H]2CC[C@@]2(C)[C@H]1CC[C@]2(C)O | 23.6% (inactive) |
| c1cc2c(c(NC3=NCCO3)c1)CCCC2 | 3.4% (inactive) and 5.65% (inactive) |
| CCNC(Cc1ccccc1)c1ccco1 (stereo not given) | -2.35% (inactive) |

experiment: NCI Yeast Anticancer Drug Screen. Data for the mec2-1 strain (AID 157); details: S. cerevisiae mec2-1 strain, at 50.0 µM, stronger effect = higher value
How it was run: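 Growth inhibition is read against vehicle-treated controls after compound exposure of the mec2-1 yeast strain, which is defective in DNA damage repair or cell cycle control.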

| SMILES | growth inhibition |
| --- | --- |
| NC(=O)c1ccc(NN=O)nc1 | 0.9% (inactive) |
| CCOC(=O)C(=O)CC(=O)[C@H]1CC[C@H]2[C@@H]3CC[C@@H]4C[C@H](O)CC[C@]4(C)[C@H]3C(=O)C[C@]12C | 15.3% (inactive) |
| CCCN1CCC2(CC1)COCc1ccccc12 | 26.9% (inactive) |
| NCC(O)c1ccc2c(c1)OCO2 (stereo not given) | -12.7% (inactive) |
| O=C(CF)NCCCl | -8.8% (inactive) |
| Cc1ccc([As]=[As]c2ccc(C)cc2N)c(N)c1 (stereo not given) | -2.8% (inactive) |
| CN(C)NP(c1ccccc1)c1ccccc1 | -3.8% (inactive) |
| Oc1ccc(C(O)C2CCCCN2)cc1O (stereo not given) | -20.9% (inactive) |
| CC(=O)OCC1OC(OC(C)=O)C(N(CCCl)CCCl)C(OC(C)=O)C1OC(C)=O (stereo not given) | 7% (inactive) |
| [N-]=[N+]=Nc1cc(=O)oc2ccccc12 | 10.2% (inactive) |
| COc1ccc2c(c1O)C13CCN(C)C(C2)C1CCC(O)C3 (stereo not given) | 2.95% (inactive) |
| O=[N+]([O-])O.[Tl] | -23.2% (inactive) |
| CCCCC(CC)C(O)P(=O)(OCC)OCC (stereo not given) | 19% (inactive) |
| COc1cccc(/C=N/[N-]C(=O)c2ccncc2)c1[O-].[Ni+2].[OH3+] | -4.05% (inactive) |
| NC(N)=NOCC[C@@H](N)C(=O)O | -3.7% (inactive) |
| O=Cc1ccccc1O | -2.25% (inactive) |
| O=C(OCCOCCOC(=O)C(Cl)(Cl)Cl)C(Cl)(Cl)Cl | -33.1% (inactive) |
| CCC1(c2c(F)c(F)c(N)c(F)c2F)CCC(=O)NC1=O (stereo not given) | -6.25% (inactive) |
| COc1cc2ccnc(C3(OC(=O)c4ccccc4)CCN(CCc4ccccc4)CC3)c2cc1OC | -7.15% (inactive) |
| CN1C(=O)C2(Cc3cn(C45CC67SSC(CO)(C(=O)N6C4Nc4ccccc45)N(C)C7=O)c4ccccc34)SSC1(CO)C(=O)N2C (stereo not given) | 90.3% (active) |

| SMILES | growth inhibition |
| --- | --- |
| CC1C/C(=C\N=[N+]=[N-])C(=O)O1 (stereo not given) | 14.7% (inactive) |
| S=c1sc(-c2ccc(Cl)cc2)c[se]1 | 3.85% (inactive) |
| CN(C)C(=O)Sc1c(Cl)cc(S(=O)(=O)F)cc1[N+](=O)[O-] | 19.1% (inactive) |
| NC1=NC(=O)C(c2ccccc2)(c2ccccc2)O1 | -8.6% (inactive) |
| O=Cc1ccccc1O.[Pr] | -24.4% (inactive) |
| O=P(Nc1ccc(Cl)cc1)(Oc1ccccc1)N(CCCl)CCCl (stereo not given) | -1.55% (inactive) |
| CC12CCC(OC3OC(CO)C(OC4OC(CO)C(O)C(O)C4O)C(O)C3O)CC1CCC1C2CCC2(C)C(C3=CC(=O)OC3)CCC12O (stereo not given) | -3.95% (inactive) |
| CC1=C[C@H]2[C@@]3(O)[C@H](C)C[C@]4(OC(=O)C(C)C)[C@H]([C@@H]3C=C(CO)C[C@]2(O)C1=O)C4(C)C | 14.3% (inactive) |
| Oc1cccc2cccnc12.[Cr] | -0.65% (inactive) |
| CC12CCC3C(CC=C4CC(=O)CCC43CCO)C1CCC2Oc1ccccc1 (stereo not given) | -11.9% (inactive) |
| CC(=O)[CH-]C(C)=O.CC(=O)[CH-]C(C)=O.CC(=O)[CH-]C(C)=O.[Ga+3] | 13.9% (inactive) |
| Cc1ccc(CI)cc1 | -6.7% (inactive) |
| COc1ccc2c3c1O[C@]1(C)C34CCN(C)C(C2)C42C=C[C@@]1(OC)c1c(O)ccc(O)c12 | -13.2% (inactive) |
| CO/N=C1\CC(C)N2C(=O)C(C(C)C)NC(=O)C(NC(=O)c3c4nc5c(C(=O)NC6C(=O)NC(C(C)C)C(=O)N7C(C)CC(O)C7C(=O)N(C)CC(=O)N(C)C(C(C)C)C(=O)OC6C)ccc(C)c5oc-4c(C)c(=O)c3N)C(CO)OC(=O)C(C)N(C)C(=O)CN(C)C(=O)C12 (stereo not given) | -18.8% (inactive) |
| Cc1c(Cl)cccc1NC(=O)C(=O)C1C(=O)NC(=O)NC1=O | -10.8% (inactive) |
| COc1ccc2c3c1OC1C(Oc4nnnn4-c4ccccc4)C=CC4C(C2)N(C)CCC341 (stereo not given) | 5.55% (inactive) |
| CC(C)N(N=O)C(C)C | -4.6% (inactive) |
| C[C@]12Cc3cnc(-c4ccccc4)nc3C[C@@H]1CC[C@@H]1[C@@H]2CC[C@@]2(C)[C@H]1CC[C@]2(C)O | 25.1% (inactive) |
| c1cc2c(c(NC3=NCCO3)c1)CCCC2 | 1.05% (inactive) and -2.1% (inactive) |
| CCNC(Cc1ccccc1)c1ccco1 (stereo not given) | -12.1% (inactive) |
